Assay results as given in PubChem BioAssay (NCATS).
Records with an inconclusive call do not appear. Activity calls are given as the source filed them. Calls come from the whole dose curve; as a rule, active = well fitted curve in the direction sought with a large enough effect; inconclusive = small, poorly fitted or top-dose-only effect, or another doubt; inactive = no such curve, though single readings can be large; an effect the other way counts as inactive or inconclusive.

What was measured:
NIH3T3 = test: qHTS assay to identify novel small-molecules to repurpose for Merkel cell carcinoma treatment (AID 1296009); details: MCC and control cell lines, CellTiter-Glo viability, 72 h; at 44.8 µM (top of the series) unless noted; note: nearly all actives have a fitted effect of over 60% in size
How it was run: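 72 hr, 37 degree celsius; NPC 8-pt / MIPE 11-pt dose response; compound pinned in DMSO; CellTiter-Glo, 10 min RT, luminescence; normalized to no-cell and DMSO controls.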

C33A = test: Primary qHTS to identify gynecologic anti-cancer compounds using libraries of approved drugs and bioactive compounds (AID 1345084); details: Gynecologic cancer cell panel viability, ATPlite luminescence, 48 h; series mostly up to 57.5 µM; note: nearly all actives have a fitted effect of over 55% in size; note: potency is the fitted concentration of half-maximal effect; for activity change, negative = cytotoxicity: % is set by controls: 0 for no effect and ±100 for the full control effect
How it was run: (§1)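 Cytotoxicity screen measuring ATP content by luciferase luminescence. Each compound is applied at five concentrations for 48 h at 37 C with 5% CO2.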

CASKI = test: as above; details: Gynecologic cancer cell panel viability, ATPlite luminescence, 48 h; series mostly up to 57.5 µM
How it was run: as §1

Es-2 = test: as above; details: Gynecologic cancer cell panel viability, ATPlite luminescence, 48 h; series mostly up to 57.5 µM
How it was run: as §1

HeLa = test: as above; details: Gynecologic cancer cell panel viability, ATPlite luminescence, 48 h; series mostly up to 57.5 µM
How it was run: as §1

Hek293T = test: as above; details: Gynecologic cancer cell panel viability, ATPlite luminescence, 48 h, control line for the selectivity index; series mostly up to 57.5 µM
How it was run: as §1

JEG-3 = test: as above; details: Gynecologic cancer cell panel viability, ATPlite luminescence, 48 h; series mostly up to 57.5 µM
How it was run: as §1

OV90 = test: as above; details: Gynecologic cancer cell panel viability, ATPlite luminescence, 48 h; series mostly up to 57.5 µM
How it was run: as §1

PA-1 = test: as above; details: Gynecologic cancer cell panel viability, ATPlite luminescence, 48 h; series mostly up to 57.5 µM
How it was run: as §1

Tov-21-G = test: as above; details: Gynecologic cancer cell panel viability, ATPlite luminescence, 48 h; series mostly up to 57.5 µM
How it was run: as §1

Tov112D = test: as above; details: Gynecologic cancer cell panel viability, ATPlite luminescence, 48 h; series mostly up to 57.5 µM
How it was run: as §1

CAOV3 = test: as above; details: Gynecologic cancer cell panel viability, ATPlite luminescence, 48 h; series mostly up to 57.5 µM
How it was run: as §1

SKOV3 = test: as above; details: Gynecologic cancer cell panel viability, ATPlite luminescence, 48 h; series mostly up to 57.5 µM
How it was run: as §1

C=C1CC[C@@H]2[C@](C)(CC[C@H](O)[C@@]2(C)CCC=C(C)C)[C@@H]1Cc1c[nH]c2ccccc12
inactive: outcome (NIH3T3) inactive [at 17.4 µM] | Potency (C33A) | Potency (CASKI) | Potency (Es-2) | Potency (HeLa) | Potency (Hek293T) | Potency (JEG-3) | Potency (OV90) | Potency (PA-1) | Potency (Tov-21-G) | Potency (Tov112D)

CC12CCC3C(C)(C)C(O)CCC3(C)C1Cc1c(oc(C(=O)O)cc1=O)O2 (centres undefined)
inactive: Potency (C33A) | Potency (CAOV3) | Potency (CASKI) | Potency (Es-2) | Potency (HeLa) | Potency (Hek293T) | Potency (JEG-3) | Potency (OV90) | Potency (PA-1) | Potency (SKOV3) | Potency (Tov-21-G) | Potency (Tov112D)

C=C1CCC2C(C)(CO[C@@H]3O[C@H](CO)[C@@H](O)[C@H](O)[C@H]3O)C(O)CCC2(C)C1C(=O)CC1=CCOC1=O (some centres undefined)
inactive: Potency (C33A) | Potency (CAOV3) | Potency (CASKI) | Potency (Es-2) | Potency (HeLa) | Potency (Hek293T) | Potency (JEG-3) | Potency (OV90) | Potency (PA-1) | Potency (SKOV3) | Potency (Tov-21-G) | Potency (Tov112D)

CC(=O)O[C@@H]1[C@H](O[C@@H]2O[C@H](CO)[C@@H](O)[C@H](O)[C@H]2O)[C@@H](O[C@@H]2O[C@@H](C)[C@H](O)[C@@H](O[C@@H]3O[C@H](CO)[C@@H](O)[C@H](O)[C@H]3O)[C@H]2O)[C@H](OC(=O)C23CCC4(C)C(=CCC5C6(C)CC(O)C(O[C@@H]7O[C@H](C(=O)O)[C@@H](O)[C@H](O)[C@H]7O)C(C)(C(=O)O)C6CCC54C)C2CC(C)(C)CC3O)O[C@@H]1C (some centres undefined)
inactive: activity change, negative = cytotoxicity (C33A) 3.56% [at 6.55 µM] | activity change, negative = cytotoxicity (CAOV3) 14.4% [at 6.55 µM] | activity change, negative = cytotoxicity (CASKI) 24.3% [at 6.55 µM] | activity change, negative = cytotoxicity (Es-2) 1.96% [at 6.55 µM] | activity change, negative = cytotoxicity (HeLa) -1.78% [at 6.55 µM] | activity change, negative = cytotoxicity (Hek293T) 14.8% [at 6.55 µM] | activity change, negative = cytotoxicity (JEG-3) 1.97% [at 6.55 µM] | activity change, negative = cytotoxicity (OV90) 8.45% [at 6.55 µM] | activity change, negative = cytotoxicity (PA-1) 25.5% [at 6.55 µM] | activity change, negative = cytotoxicity (SKOV3) 2.37% [at 6.55 µM] | activity change, negative = cytotoxicity (Tov-21-G) 4.93% [at 6.55 µM] | activity change, negative = cytotoxicity (Tov112D) 4.44% [at 6.55 µM]

COc1ccccc1-n1c(SCC(=O)Nc2nc3ccc(C)cc3s2)nc2c(c1=O)SCC2
inactive: Potency (C33A) | Potency (CAOV3) | Potency (CASKI) | Potency (Es-2) | Potency (HeLa) | Potency (Hek293T) | Potency (JEG-3) | Potency (OV90) | Potency (PA-1) | Potency (SKOV3) | Potency (Tov-21-G) | Potency (Tov112D)

C/C=C/C=C/C(CC(=O)O)Nc1ccc(C=O)cc1 (centres undefined)
inactive: Potency (C33A) | Potency (CAOV3) | Potency (CASKI) | Potency (Es-2) | Potency (HeLa) | Potency (Hek293T) | Potency (JEG-3) | Potency (OV90) | Potency (PA-1) | Potency (SKOV3) | Potency (Tov-21-G) | Potency (Tov112D)

O=C(O)CCc1cc2ccoc2cc1O[C@@H]1O[C@H](CO[C@@H]2OC[C@](O)(CO)[C@H]2O)[C@@H](O)[C@H](O)[C@H]1O
inactive: Potency (C33A) | Potency (CAOV3) | Potency (CASKI) | Potency (Es-2) | Potency (HeLa) | Potency (Hek293T) | Potency (JEG-3) | Potency (OV90) | Potency (PA-1) | Potency (SKOV3) | Potency (Tov-21-G) | Potency (Tov112D)

COc1ccc(C[C@H](N)C(=O)N[C@H]2[C@@H](O)[C@H](n3cnc4c(N(C)C)ncnc43)O[C@@H]2CO)cc1
active: Potency (C33A) 2820 nM | Potency (CAOV3) 1120 nM | Potency (CASKI) 1580 nM | Potency (Es-2) 3160 nM | Potency (HeLa) 2000 nM | Potency (Hek293T) 2820 nM | Potency (JEG-3) 3980 nM | Potency (OV90) 3160 nM | Potency (PA-1) 708 nM | Potency (SKOV3) 3550 nM | Potency (Tov-21-G) 3980 nM | Potency (Tov112D) 2000 nM

CC(C)CC(=O)O[C@@H]1OC=C(CO[C@@H]2O[C@H](CO[C@@H]3O[C@H](CO)[C@@H](O)[C@H](O)[C@H]3O)[C@@H](O)[C@H](O)[C@H]2O)[C@H]2C[C@H](O)[C@@H](CO)[C@@H]12
inactive: Potency (C33A) | Potency (CAOV3) | Potency (CASKI) | Potency (Es-2) | Potency (HeLa) | Potency (Hek293T) | Potency (JEG-3) | Potency (OV90) | Potency (PA-1) | Potency (SKOV3) | Potency (Tov-21-G) | Potency (Tov112D)

CC1(C)CC2C3=CCC4C5(C)CCC(OC6OC(C(=O)O)C(O)C(O)C6OC6OC(CO)C(O)C(O)C6OC6OC(CO)C(O)C(O)C6O)C(C)(CO)C5CCC4(C)C3(C)CCC2(C)C(OC2OCC(O)C(OC3OC(CO)C(O)C(O)C3O)C2O)C1O (centres undefined)
inactive: activity change, negative = cytotoxicity (C33A) 8.44% [at 6.55 µM] | activity change, negative = cytotoxicity (CAOV3) 13.1% [at 6.55 µM] | activity change, negative = cytotoxicity (CASKI) 6.12% [at 6.55 µM] | activity change, negative = cytotoxicity (Es-2) 1.46% [at 6.55 µM] | activity change, negative = cytotoxicity (HeLa) -0.393% [at 6.55 µM] | activity change, negative = cytotoxicity (Hek293T) 8.01% [at 6.55 µM] | activity change, negative = cytotoxicity (JEG-3) 6.32% [at 6.55 µM] | activity change, negative = cytotoxicity (OV90) -9.75% [at 6.55 µM] | activity change, negative = cytotoxicity (PA-1) 5.88% [at 6.55 µM] | activity change, negative = cytotoxicity (SKOV3) 16.1% [at 6.55 µM] | activity change, negative = cytotoxicity (Tov-21-G) -0.438% [at 6.55 µM] | activity change, negative = cytotoxicity (Tov112D) 1.06% [at 6.55 µM]
